Test results: PubChem BioAssay AID652015 (National Center for Advancing Translational Sciences (NCATS), 2013)
Inconclusive results are not listed. Where a call stands in place of a potency, no number is given. Active and inactive are the calls of the source. Calls come from the whole dose curve; as a rule, active = well fitted inhibition curve with a large enough effect; inconclusive = small, poorly fitted or top-dose-only effect; inactive = no such curve, though single readings can be large or run the other way.

These molecules were tested against Coelenterazine h 2-monooxygenase (Renilla reniformis) (UniProt P27652) (assay: qHTS Assay for Inhibitors of Sea Pansy Luciferase from the GSK Published Protein Kinase Inhibitor Set). Details: purified Renilla luciferase, luminescence; series mostly up to 57.5 µM.
Procedure, shortened: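 qHTS (roughly 60 uM down to 300 pM) against 1 nM Renilla luciferase, substrate coelenterazine h 5 uM, Tris acetate pH 7.5 buffer with NaCl, Tween-20 and BSA. Luminescence measured after an average 2 min incubation.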

Chain of Coelenterazine h 2-monooxygenase (Renilla reniformis) (P27652 whole entry, looked up): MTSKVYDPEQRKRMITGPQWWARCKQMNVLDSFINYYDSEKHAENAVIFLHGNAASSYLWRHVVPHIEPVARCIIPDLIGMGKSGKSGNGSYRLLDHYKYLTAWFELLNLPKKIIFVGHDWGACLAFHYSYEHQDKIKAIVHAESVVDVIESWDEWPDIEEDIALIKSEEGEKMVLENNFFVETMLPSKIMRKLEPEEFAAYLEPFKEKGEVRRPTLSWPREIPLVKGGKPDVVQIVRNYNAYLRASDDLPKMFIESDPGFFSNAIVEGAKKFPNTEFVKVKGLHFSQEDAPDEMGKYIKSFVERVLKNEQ

| Structure (SMILES) | Potency |
| --- | --- |
| Cc1cccc(Oc2nccc(-c3c(-c4ccc(F)cc4)ncn3C3CCNCC3)n2)c1C | inactive |
| NC(=O)c1cc(-c2ccncc2)cc(-c2ccccc2)c1N | inactive |
| NC(=O)c1cccc(Nc2nccc(Nc3cccc(F)c3)n2)c1 | inactive |
| COc1cc(N2CCN(C(C)C)CC2)ccc1Nc1nc(Nc2cccc(F)c2C(=O)O)c2cc[nH]c2n1 | inactive |
| CS(=O)(=O)CCNCc1nc(-c2ccc3ncnc(Nc4ccc(OCc5cccc(C(F)(F)F)c5)cc4)c3c2)cs1 | inactive |
| Cc1ccc(O)cc1Nc1ccnc2ccc(S(C)(=O)=O)cc12 | inactive |
| COc1cccc(-n2ncc3c(NN=Cc4ccc(S(C)(=O)=O)cc4)ncnc32)c1 | inactive |
| Fc1cccc(COc2ccc(Nc3ncnc4sc(-c5ccco5)cc34)cc2Cl)c1 | inactive |
| COc1cc2ncnc(Nc3ccc(C)c(O)c3)c2cc1OC | inactive |
| O=C(Nc1n[nH]c2nnc(-c3cccnc3)cc12)C1CC1 | inactive |
| CN(c1ccc(NC(=O)Nc2ccc(OC(F)(F)F)cc2)cc1)c1ccnc(Nc2cccc(S(N)(=O)=O)c2)n1 | inactive |
| Fc1ccc(Oc2nccc(-c3c(-c4ccc(F)cc4)ncn3C3CCNCC3)n2)cc1 | inactive |
| NS(=O)(=O)c1ccc(Nc2cc(-c3cccc(O)c3)[nH]n2)cc1 | inactive |
| COc1ccccc1C1=C(Nc2ccccc2)C(=O)NC1=O | inactive |
| CCc1nn2ncccc2c1-c1ccnc(NC2CC2)n1 | inactive |
| CCn1c(-c2nonc2N)nc2c(C#CC(C)(C)O)ncc(OC3CCNCC3)c21 | inactive |
| COc1ccc(-c2cc3c(N)ncnc3o2)cc1 | inactive |
| COC(=O)Nc1nc2ccc(Oc3ccc(NC(=O)Nc4cc(C(F)(F)F)ccc4F)cc3)cc2s1 | inactive |
| COc1cc2ncn(-c3cc(OCc4ccccc4S(C)(=O)=O)c(C#N)s3)c2cc1OC | inactive |
| O=C(O)c1ccc(Oc2nccc(-c3c(-c4ccc(F)cc4)ncn3C3CCNCC3)n2)cc1 | inactive |

| Structure (SMILES) | Potency |
| --- | --- |
| CC(C)(CO)CNC(=O)c1ccc2[nH]c(O)c(N=Nc3ccc(S(N)(=O)=O)cc3)c2c1 | inactive |
| CCn1c(-c2nonc2N)nc2cncc(C(=O)NCCNC)c21 | inactive |
| COc1cccc(-n2ncc3c(NN=Cc4cccc(F)c4)ncnc32)c1 | inactive |
| COc1cc(C=NNc2ncnc3c2cnn3Cc2ccccc2)ccc1O | inactive |
| COc1cc(C)c(N(C)C(=O)CN(C)C)cc1Nc1nc(Nc2cccc(F)c2C(N)=O)c2cc[nH]c2n1 | inactive |
| COc1cccc(-c2c[nH]c3c(NN=Cc4ccncc4)ncnc23)c1 | inactive |
| COC(=O)Nc1nc2ccc(Oc3ccc(NC(=O)Nc4cccc(Br)c4)cc3)cc2[nH]1 | inactive |
| CC(=Nc1ccc(S(N)(=O)=O)cc1)c1c(O)[nH]c2ccccc12 | inactive |
| Cc1cc(O)cc(C)c1C=Cc1cncc(-c2nn[nH]n2)c1 | inactive |
| CCCN1CCC(Oc2cc(Nc3nc(Nc4cccc(F)c4C(N)=O)c4cc[nH]c4n3)c(OC)cc2Cl)CC1 | inactive |
| COc1ccc(-c2cc(-c3cn[nH]c3-c3ccccn3)ccn2)cc1 | inactive |
| c1ccc(-c2[nH]ncc2-c2ccnc(-c3ccc(OCCN4CCOCC4)cc3)c2)nc1 | inactive |
| O=S1CCN(Cc2ccc(-c3ccc4ncnc(Nc5ccc(OCc6ccccc6)c(F)c5)c4c3)o2)CC1 | inactive |
| CCn1c(-c2nonc2N)nc2ccccc21 | inactive |
| NS(=O)(=O)c1cccc(Nc2cc(-c3ccc(F)cc3)[nH]n2)c1 | inactive |
| CS(=O)(=O)CCNCc1ccc(-c2ccc3ncnc(Nc4ccc(OCc5ccccc5)c(Br)c4)c3c2)o1 | inactive |
| COc1ccc(-c2nn3ncccc3c2-c2ccnc(Nc3ccc(F)c(F)c3)n2)cc1 | inactive |
| CCn1c(-c2nonc2N)nc2ccc(F)cc21 | inactive |
| CCC(=O)Nc1ccc(C)c(-c2ccc(C(=O)NCC3CC3)cc2)c1 | inactive |
| CN1CCC(n2cnc(-c3ccc(F)cc3)c2-c2ccnc(NCCO)n2)CC1 | inactive |
